# Measured values as given in the supplement of paper PMC12808144.
# Tested on: Mel-DCC-11-R
# Assay: cell viability relative to DMSO control (fraction of DMSO control); higher = less cytotoxic, active = 0.8 or less
# Details: 1 µM; 120 h; vemurafenib co-treatment 0 µM
# How it was run: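 A library of 315 approved anti-cancer drugs (TargetMol) was acoustically pre-spotted into 384-well plates and tested at 1 µM in duplicate for 120 h. Cells were added in 40 µl per well: NHEM-hTERT immortalized melanocytes at 2500/well, and patient-derived Mel-DCC-11 and its resistant subline Mel-DCC-11-R at 1500/well. The subline was tested both alone and with 8 µM of its selecting drug. Viability was read by ATPlite 1step luminescence, normalised to DMSO controls and averaged over duplicates.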
row,SMILES,cell viability
1,NC(=O)NO [Hydroxyurea],1.09 (inactive)
2,COc1ccc2cc3[n+](cc2c1OC)CCc1cc2c(cc1-3)OCO2 [Berberine],1.05 (inactive)
3,COC(=O)[C@]12CCC(C)(C)C[C@H]1[C@H]1C(=O)C=C3[C@@]4(C)C=C(C#N)C(=O)C(C)(C)[C@@H]4CC[C@@]3(C)[C@]1(C)CC2 [Bardoxolone Methyl],0.833 (inactive)
4,COC(=O)N[C@@H](C)CNc1nccc(-c2cn(C(C)C)nc2-c2cc(Cl)cc(NS(C)(=O)=O)c2F)n1 [Encorafenib],0.802 (inactive)
5,CCc1cc2c(cc1N1CCC(N3CCOCC3)CC1)C(C)(C)c1[nH]c3cc(C#N)ccc3c1C2=O [Alectinib],1.12 (inactive)
6,Nc1ncn([C@@H]2O[C@H](CO)[C@@H](O)[C@H]2O)c(=O)n1 [Mylosar],0.927 (inactive)
7,CC(=O)c1c(C)c2cnc(Nc3ccc(N4CCNCC4)cn3)nc2n(C2CCCC2)c1=O.O=S(=O)(O)CCO [Palbociclib Isethionate],1.6 (inactive)
8,CCCCc1nc2cc(/C=C/C(=O)NO)ccc2n1CCN(CC)CC [Pracinostat],0.699 (active)
9,CC(C)(CO)c1cc2cc(NC(=O)C3(c4ccc5c(c4)OC(F)(F)O5)CC3)c(F)cc2n1C[C@@H](O)CO,1.18 (inactive)
10,CCOc1cc2ncc(C#N)c(Nc3ccc(OCc4ccccn4)c(Cl)c3)c2cc1NC(=O)/C=C/CN(C)C [Neratinib],1.31 (inactive)
11,CCN(CC)CCOc1ccc2c(c1)C(=O)c1cc(OCCN(CC)CC)ccc1-2.Cl.Cl [Tilorone dihydrochloride],0.883 (inactive)
12,C[C@@H]1O[C@@H](O[C@H]2[C@H](Oc3cc(O)c4c(c3)O[C@H](c3ccc(O)cc3)CC4=O)O[C@H](CO)[C@@H](O)[C@@H]2O)[C@H](O)[C@H](O)[C@H]1O [Naringin],1.02 (inactive)
13,COc1cc(NS(C)(=O)=O)ccc1Nc1c2ccccc2nc2ccccc12 [Amsacrine],1.06 (inactive)
14,CCCS(=O)(=O)Nc1ccc(F)c(C(=O)c2c[nH]c3ncc(-c4ccc(Cl)cc4)cc23)c1F [Vemurafenib],0.991 (inactive)
15,COc1cc2ncnc(Nc3ccc(F)c(Cl)c3)c2cc1NC(=O)/C=C/CN1CCCCC1 [Dacomitinib],1.07 (inactive)
16,CS(=O)(=O)c1ccc(C2=C(c3ccccc3)C(=O)OC2)cc1 [Rofecoxib],0.862 (inactive)
17,COC(=O)c1ccc2c(c1)NC(=O)/C2=C(\Nc1ccc(N(C)C(=O)CN2CCN(C)CC2)cc1)c1ccccc1 [Nintedanib],1.01 (inactive)
18,Cl.N=C1CCCN1Cc1[nH]c(=O)[nH]c(=O)c1Cl [Tipiracil hydrochloride],0.816 (inactive)

row,SMILES,cell viability
1,CC1(COc2ccc3c(c2)ncn3-c2ccc3cccc(N4CCC(N)CC4)c3n2)COC1 [Crenolanib],1.26 (inactive)
2,COc1c2occc2cc2ccc(=O)oc12 [8-Methoxypsoralen],1.05 (inactive)
3,C=CC(=O)Nc1cc(Nc2nccc(-c3cn(C)c4ccccc34)n2)c(OC)cc1N(C)CCN(C)C.CS(=O)(=O)O [Osimertinib mesylate],1.21 (inactive)
4,COC(=O)N[C@H](C(=O)N1CC2(CC2)C[C@H]1c1ncc(-c2ccc3c(c2)C(F)(F)c2cc(-c4ccc5nc([C@@H]6[C@H]7CC[C@H](C7)N6C(=O)[C@@H](NC(=O)OC)C(C)C)[nH]c5c4)ccc2-3)[nH]1)C(C)C [Ledipasvir],1.13 (inactive)
5,C[C@H]1O[C@@H](n2cc(F)c(=O)[nH]c2=O)[C@H](O)[C@@H]1O [Doxifluridine],1.08 (inactive)
6,N#CC1(c2ccc(NC(=O)c3cccnc3NCc3ccncc3)cc2)CCCC1 [Apatinib],1.14 (inactive)
7,CN(C)C/C=C/C(=O)Nc1cc2c(Nc3ccc(F)c(Cl)c3)ncnc2cc1O[C@H]1CCOC1.O=C(O)/C=C\C(=O)O.O=C(O)/C=C\C(=O)O [Afatinib Dimaleate],1.03 (inactive)
8,CCNC(=O)[C@@H]1CCCN1C(=O)[C@H](CCCN=C(N)N)NC(=O)[C@H](CC(C)C)NC(=O)[C@@H](CC(C)C)NC(=O)[C@H](Cc1ccc(O)cc1)NC(=O)[C@H](CO)NC(=O)[C@H](Cc1c[nH]c2ccccc12)NC(=O)[C@H](Cc1cnc[nH]1)NC(=O)[C@@H]1CCC(=O)N1 [Leuprorelin Acetate],0.854 (inactive)
9,CCc1cn([C@H]2C[C@H](O)[C@@H](CO)O2)c(=O)[nH]c1=O [Edoxudine],0.776 (active)
10,Cn1nnc(-c2ccc(-c3ccc(N4C[C@H](CO)OC4=O)cc3F)cn2)n1 [Torezolid],0.848 (inactive)
11,CC(C)(C)c1nc(-c2cccc(NS(=O)(=O)c3c(F)cccc3F)c2F)c(-c2ccnc(N)n2)s1 [Dabrafenib],1.03 (inactive)
12,[Cl][Pt+2][Cl] [Cisplatin],1.08 (inactive)
13,Cl.NNc1nncc2ccccc12 [Hydralazine hydrochloride],1.03 (inactive)
14,COc1cc2nccc(Oc3ccc(NC(=O)Nc4cc(C)on4)c(Cl)c3)c2cc1OC [Tivozanib],1.08 (inactive)
15,CC[C@]1(O)C[C@@H]2C[N@@](CCc3c([nH]c4ccccc34)[C@@](C(=O)OC)(c3cc4c(cc3OC)N(C)[C@H]3[C@@](O)(C(=O)OC)[C@H](OC(C)=O)[C@]5(CC)C=CCN6CC[C@]43[C@@H]65)C2)C1.O=S(=O)(O)O [Vinblastine sulfate],0.488 (active)
16,CO[C@H]1C(=O)[C@]2(C)[C@@H](OC)C[C@H]3OC[C@@]3(OC(C)=O)[C@H]2[C@H](OC(=O)c2ccccc2)[C@]2(O)C[C@H](OC(=O)[C@H](O)[C@@H](NC(=O)OC(C)(C)C)c3ccccc3)C(C)=C1C2(C)C [Cabazitaxel],1.04 (inactive)
17,CC1(C)CCC(C)(C)c2cc(NC(=O)c3ccc(C(=O)O)cc3)ccc21 [Tamibarotene],0.958 (inactive)
18,CC[C@]1(O)C[C@H]2CN(CCc3c([nH]c4ccccc34)[C@@](C(=O)OC)(c3cc4c(cc3OC)N(C=O)[C@H]3[C@@](O)(C(=O)OC)[C@H](OC(C)=O)[C@]5(CC)C=CCN6CC[C@]43[C@@H]65)C2)C1.O=S(=O)(O)O [Vincristine sulfate],0.455 (active)
